The entries come from a sample that favours hits as a whole.
ClpP mod: qHTS Assay for Activators of ClpP. ATP-dependent Clp protease proteolytic subunit (Bacillus subtilis (strain 168)), P80244. purified B. subtilis ClpP, FRET peptide cleavage, 20 min. Potency, µM (series often up to 57.5 µM), inactives show at the highest dose activity change, negative = active. 340,000 tested, 1.9% active; active = well fitted falling curve with a large enough effect; inconclusive = small, poorly fitted or top-dose-only effect; inactive = no such curve, though single readings can be large or run the other way; note: potency is the fitted concentration of half-maximal effect; the source files actives as falling curves though it sought activators and does not explain the sign; nearly all actives have a fitted effect of over 65% in size
Target sequence (P80244 whole entry, looked up): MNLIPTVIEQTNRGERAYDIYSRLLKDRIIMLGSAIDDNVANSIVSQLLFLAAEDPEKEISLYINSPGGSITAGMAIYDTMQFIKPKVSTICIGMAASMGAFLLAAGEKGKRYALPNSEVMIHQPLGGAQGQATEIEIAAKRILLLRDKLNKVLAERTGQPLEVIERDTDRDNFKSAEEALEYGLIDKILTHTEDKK
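ClpP 10 microg/mL final, pH 8 Tris/KCl buffer with BSA, glycerol, Tween-20; compound pinned in; FRET-FV substrate; RT 20 min; Ex320/Em430; ΔFRET vs ADEP 5.8 microM, DMSO, no enzyme.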
S-ASM inh: human S-ASM enzyme inhibition | P17405 | placental ASM, HMU-PC fluorogenic substrate, 60 min | Potency, µM (top dose mostly 57.5 µM), for inactives: at the top dose activity change, negative = inhibition, actives largely listed as inhibitors | 340,000 tested, 0.006% active; note: potency is the fitted concentration of half-maximal effect
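HMU-PC0 cleavage (9 uM final) by human placental ASM, 60 min at 37 °C following 10 min compound exposure at RT; stopped at pH 10, fluorescence Ex 386/Em 447 nm.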
Mito fusion act: inhibitors of mitochondrial division or activators of mitochondrial fusion; S. cerevisiae fusion-defective mutant growth rescue, CellTiterGlo 48 h; Potency, µM (titrated, usually from 46.1 µM), for inactives: at the top dose growth rescue (activation), usual class: activators; 320,000 tested, 0.23% active; AID 485298; note: potency is the fitted concentration of half-maximal effect; % of control where 0% means no effect; nearly all actives have a fitted effect of over 45% in size
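Luminescent cell viability in 1536-well qHTS format served as the measure of rescued growth in ts fusion-mutant S. cerevisiae cultured on non-fermentable YPEG for 48 hours at 37C.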
RGS4 inhibitor: inhibitors of human regulator of G protein signaling 4 | Transcreener GDP fluorescence polarization, RGS4-accelerated GTP hydrolysis | P49798 | Potency, µM (titrated, usually from 114 µM), for inactives: at the top dose activity change, negative = inhibition, most hits filed as inhibitors | 390,000 tested, 0.039% active | AID 504845; note: potency is the fitted concentration of half-maximal effect; % is set by controls: 0 for no effect and ±100 for the full control effect; nearly all actives have a fitted effect of over 75% in size
Target sequence (P49798 whole entry, looked up): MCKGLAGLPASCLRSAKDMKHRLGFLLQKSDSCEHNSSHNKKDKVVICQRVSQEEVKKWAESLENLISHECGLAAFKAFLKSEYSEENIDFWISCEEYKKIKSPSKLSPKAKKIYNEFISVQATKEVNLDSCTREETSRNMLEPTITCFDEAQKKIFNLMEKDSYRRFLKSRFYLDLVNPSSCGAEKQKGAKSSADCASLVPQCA
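MLSMR compounds (23 nl, pin-transferred) preincubated 10 min at room temperature with a 500nM (2x) first reagent, then RGS4 at 900nM (2x) plus Transcreener GDP mix added; fluorescence polarization (620/688 nm) read before and after 90 min at 30 °C.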
IDH1 R132H inh: inhibitors of human mutant IDH1 R132H; O75874; IDH1-R132H enzyme, NADPH consumption, diaphorase/resazurin fluorescence; Potency, µM (series often up to 76.6 µM), without a hit: at the highest dose activity change, negative = inhibition, usual class: inhibitors; 390,000 tested, 0.093% active; note: potency is the fitted concentration of half-maximal effect; % is set by controls: 0 for no effect and ±100 for the full control effect; nearly all actives have a fitted effect of over 65% in size
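IDH1-R132H (0.5 ug/mL dispensed) in pH 7.5 Tris buffer was preincubated 30 min with compound, then given a substrate mix of 0.016 mM NADPH and 2 mM alpha-KG for 80 min at room temperature; remaining NADPH was read by diaphorase/resazurin fluorescence.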
LDHA inh: LDHA (human) enzyme inhibition; purified LDHA, NADH/diaphorase-resazurin fluorescence; active compounds read low; activity change, % (values are at about 110 or 230 µM); 480,000 tested, 0.15% active; AID 1347041; in the data active = activity change below about -30%; inconclusive = mostly about -25% to -30%;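 note: plate controls were DMSO wells for no effect and wells without enzyme for full effect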
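Human LDH5 at 2 nM final in Tris HCl pH 7.4 with 0.06 mM NADH and 0.2 mM pyruvate, reacted 5 minutes at room temperature. Remaining NADH coupled via diaphorase/resazurin; resorufin fluorescence read at 0 and 20 minutes, normalized to enzyme-free and DMSO wells.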
* hit, by the source's call. Unless noted, calls come from the whole dose curve; as a rule, active = well fitted curve in the direction sought with a large enough effect; inconclusive = small, poorly fitted or top-dose-only effect, or another doubt; inactive = no such curve, though single readings can be large; an effect the other way counts as inactive or inconclusive.

For CC(C)c1ccc(C(O)P(=O)(OC2CCCCC2)OC2CCCCC2)cc1 (stereo not drawn) the results were ClpP mod 1%, S-ASM inh -2%, Mito fusion act 13µM*, RGS4 inhibitor 1%, IDH1 R132H inh 12% and LDHA inh 4.
`CC(OC(=O)Cc1ccsc1)C(=O)Nc1ccc(Cl)cn1` (stereo not drawn) gave ClpP mod 25µM*, Mito fusion act -6%, RGS4 inhibitor -10%, IDH1 R132H inh 4% and LDHA inh -12.
O=C(Cn1c(-c2ccccc2Cl)nc2ccccc21)Nc1cccc(Cl)c1 was read as ClpP mod 1%, S-ASM inh 0%, Mito fusion act 1%, RGS4 inhibitor 4%, IDH1 R132H inh 1% and LDHA inh -6.
O=C1CSc2ccc(C(=O)NC3CCCCC3)cc2N1 was read as LDHA inh 4.
Screening COC(=O)c1oc(CN2CC(C)OC(C)C2)cc1C (stereo not drawn) returned LDHA inh -21.
CNc1oc(-c2ccccc2Cl)nc1C#N was read as ClpP mod inconclusive, S-ASM inh 3%, Mito fusion act 3%, RGS4 inhibitor -35%, IDH1 R132H inh 3% and LDHA inh -6.
`CC1CCC(NC(=O)CN2CCN(S(=O)(=O)c3ccc(Br)s3)CC2)CC1` (stereo not drawn) gave ClpP mod -4%, IDH1 R132H inh 2% and LDHA inh 1.
`COc1ccc(C(=O)COC(=O)C2C3CC4C(OC(=O)C42)C3Br)cc1` (stereo not drawn) gave LDHA inh 7.
O=C(CN(c1ccc2c(c1)OCCO2)S(=O)(=O)c1ccccc1)N1CCN(Cc2ccccc2)CC1 was read as ClpP mod 32µM*, S-ASM inh -5%, Mito fusion act -4%, RGS4 inhibitor 3%, IDH1 R132H inh 5% and LDHA inh 1.
For O=C(Nc1ccccc1N1CCN(C(=O)c2ccc(Cl)cc2)CC1)c1ccc2c(c1)OCO2 the results were ClpP mod -9%, S-ASM inh -5%, Mito fusion act 13µM*, RGS4 inhibitor 7%, IDH1 R132H inh -2% and LDHA inh 0.
`CC(C)COc1ccc(C(=O)OC2CC(C)(C)OCC2CN(C)C)cc1` (stereo not drawn) gave ClpP mod 20µM*, S-ASM inh 4%, Mito fusion act -21%, RGS4 inhibitor -21%, IDH1 R132H inh -1% and LDHA inh -2.
COc1ccc(Nc2oc(-c3cccs3)nc2C#N)cc1 was read as ClpP mod 14µM*, S-ASM inh 112%, Mito fusion act -1%, RGS4 inhibitor 32%, IDH1 R132H inh 0% and LDHA inh -2.
For Cc1ccc(C(O)CNC(=O)Nc2ccc(C)cc2C)cc1 (stereo not drawn) the results were LDHA inh 10.
For CCN(CC)c1ccc(C=C(c2nnnn2-c2ccccc2)c2nnnn2-c2ccccc2)cc1 the results were ClpP mod 28µM*, S-ASM inh -4%, Mito fusion act 1%, RGS4 inhibitor -15%, IDH1 R132H inh 3% and LDHA inh -3.
`COc1ccc(CNC(=O)c2cccc(-c3ccc(C)c4ccccc34)n2)cc1` gave ClpP mod 25µM*, S-ASM inh -5%, Mito fusion act 2%, RGS4 inhibitor -12%, IDH1 R132H inh -11% and LDHA inh -2.
For COC(=O)c1cccc(-n2sc3ccccc3c2=O)c1 the results were ClpP mod 0%, S-ASM inh -4%, Mito fusion act 15%, RGS4 inhibitor -142%, IDH1 R132H inh -23% and LDHA inh inconclusive.
